IP6K1 inhibitor: inhibitors of human IP6K1; IP6K1 kinase, ADP-Glo luminescence, 2 h; stronger effect = lower value; activity change, % (series mostly up to about 58 µM); 140,000 tested, 0.81% active; Q92551; in the data active = activity change below about -25%
Target sequence (Q92551 whole entry, looked up): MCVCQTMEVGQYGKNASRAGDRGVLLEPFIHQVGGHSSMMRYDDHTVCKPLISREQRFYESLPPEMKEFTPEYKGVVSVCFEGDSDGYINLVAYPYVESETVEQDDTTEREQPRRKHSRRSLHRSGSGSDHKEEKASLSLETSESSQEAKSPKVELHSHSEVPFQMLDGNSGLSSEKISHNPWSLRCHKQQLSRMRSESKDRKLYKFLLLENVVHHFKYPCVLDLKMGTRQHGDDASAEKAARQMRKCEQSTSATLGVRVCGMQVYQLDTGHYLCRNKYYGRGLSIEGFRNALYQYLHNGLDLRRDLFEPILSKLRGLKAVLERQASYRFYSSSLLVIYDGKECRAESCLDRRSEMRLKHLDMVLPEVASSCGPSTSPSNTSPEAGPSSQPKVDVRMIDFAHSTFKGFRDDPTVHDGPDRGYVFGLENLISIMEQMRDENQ
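ADP-Glo luminescence measures ADP made by human IP6K1 during a 2 h RT reaction with ATP/IP6 (mix at 1.3 mM/130 uM); top library doses 57.5 and 19.1 uM final.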
3T3 cytotox: NIH 3T3 cell cytotoxicity | NIH 3T3 viability, CellTiter-Glo ATP luminescence, 48-72 h | Potency, µM (doses to about 96.7 µM), most hits filed as inhibitors | 94,000 tested, 4.3% active | AID 1345082; also: nearly all actives have a fitted effect of over 55% in size
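Cytotoxicity was measured by CellTiter-Glo ATP luminescence after 48 or 72 h compound exposure at 37 °C. Mouse NIH 3T3 fibroblasts were seeded at 400 cells/well and dosed by 23 nL pin transfer.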
SNCA expr inhib: inhibitors of alpha-synuclein (SNCA) gene expression | Potency, µM (series often up to 57.2 µM), hits mostly inhibitors | AID 1671194 | HEK-293 SNCA-luciferase knock-in, luminescence, 24 h | 140,000 tested, 0.17% active; also: nearly all actives have a fitted effect of over 45% in size
HEK293 viab: counter-screen for SNCA expression inhibitors: cell viability; HEK-293-SNCA-luc viability, GF-AFC fluorescence, 24 h; Potency, µM (titrated, usually from 57.1 µM), usual class: cytotoxic; 150,000 tested, 0.12% active; AID 1671193; also: nearly all actives have a fitted effect of over 30% in size
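HEK-293-SNCA-luc cells (1500/well) plated 24 h, then exposed 24 h to a dilution series; GF-AFC added 30 min at 37C, fluorescence 405/540 nm; normalised to medium-only and DMSO wells, Hill fit.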
Luciferase inh: blocks purified firefly luciferase enzyme activity | purified P. pyralis luciferase, luminescence, biochemical | Potency, µM (doses to about 115 µM), most hits filed as inhibitors | 76,000 tested, 2.5% active | AID 1347043; also: nearly all actives have a fitted effect of over 65% in size
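Luminescence read by CCD imager after adding enzyme (10nM final) to wells holding compound, titrated in qHTS. Substrates 10uM each D-luciferin and ATP; buffer 50mM Tris acetate pH 7.5, 10mM Mg acetate, Tween-20, BSA.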
HEK cytotox: kills HEK 293 cells | 94,000 tested, 6.6% active | HEK 293 viability, ATP luminescence (CellTiter-Glo), 48-72 h | Potency, µM (highest dose often 115 µM), most hits filed as inhibitors | AID 1345083; also: nearly all actives have a fitted effect of over 60% in size
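Cytotoxicity was scored by loss of ATP-coupled luminescence (CellTiter-Glo) in HEK 293 cells. Compound treatment ran 48 or 72 hr at 37 degree Celsius, 5% CO2, 95% humidity.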
Hits are given with their value; . = inactive; ? = inconclusive; / = no result given; ! = not active in a repeat; [ ] = remark or other dose. Hits are enriched below; roughly 7.3% of the tested compounds scored in any of these assays. Unless noted, calls follow the shape of the dose curve; as a rule, active = well fitted curve in the direction sought with a large enough effect; inconclusive = small, poorly fitted or top-dose-only effect, or another doubt; inactive = no such curve, though single readings can be large; an effect the other way counts as inactive or inconclusive.

SMILES | IP6K1 inhibitor | 3T3 cytotox | SNCA expr inhib | HEK293 viab | Luciferase inh | HEK cytotox
CC(C)C[C@@H]1N[C@H](C(=O)NCc2ccccn2)Cc2cn(Cc3ccncc3)c3cccc1c23 | . | ? | . | . | . | 25.1µM
c1ccc(CN2CCC[C@H]2c2nc(-c3ccc(N4CCOCC4)nc3)no2)cc1 | . | . | . | . | . | 89µM
COc1cccc(CNC(=O)Cn2c(-c3ccc(F)cc3)nc(C)cc2=O)c1 | . | ? | ? | . | . | ?
CCC(=O)N1CCc2c(C(=O)NCc3cc(C)ccc3C)cccc21 | . | . | . | . | . | .
COc1ccc(CNC(=O)C[C@@H]2CCNC[C@@H]2Cc2cc(C(C)(C)C)on2)cc1 | . | . | . | . | . | ?
O=c1cc(CN2CCOCC2)occ1OCCCCCSc1ccnc2cc(C(F)(F)F)ccc12 | . | / | ? | 30µM! | / | /
COc1ccc(CNC(=O)C[C@@H]2CCNC[C@@H]2Cc2cc(CC3CCCCC3)on2)cc1 | . | 28µM | . | . | . | 28µM
CCS(=O)(=O)c1ncc(Cl)c(C(=O)Nc2ccc(S(=O)(=O)N(C)c3ccccc3)cc2)n1 | . | / | 2.82µM | 10µM | / | /
O=C(NC1CCCCC1)C1CCCCN1Cc1ccc(-c2ccsc2)cc1 (configuration not stated) | . | . | . | ? | / | 40µM
CN(C)CCNC(=O)C[C@@H]1CCNC[C@@H]1Cc1cc(CN(C)Cc2ccccc2)on1 | . | . | . | . | . | .
Cn1ccc2c(C(=O)NCCC(N)=O)nc(-c3cccc(C(F)(F)F)c3)cc21 | . | ? | . | . | . | 89.1µM
Cc1ccc(Nc2ccnc(N3CCCC(C(=O)N4CCCC4)C3)n2)cc1 (configuration not stated) | . | 28µM | ? | .[12.5 µM] | / | ?
CCCn1cc(-c2ccnc(NCc3cccc(C)c3)n2)c(C)n1 | . | ? | . | . | . | ?
CCOC(=O)C[C@@H]1C[C@@H](C(C)C)[C@H](CNS(=O)(=O)c2ccc(NC(C)=O)cc2)C=C1C | . | ? | . | . | . | ?
COc1ccc(C(=O)N2CCC3(CC2)N=C(c2ccc(Cl)cc2)NO3)cc1F | . | . | . | . | . | ?
CCCC(=O)N1Cc2ccccc2CC2(CCCN(Cc3ccc(O)cc3)C2)C1 (configuration not stated) | . | . | . | . | / | .
Cc1nn(-c2ccc(C(C)C)cc2)c(C)c1[C@@H]1C=C[C@@H](NCc2cccc(Cl)c2)C1 | . | 12.6µM | ? | ? | 44.7µM | 10µM
CCc1nc2c(c(-c3ccc(Cl)cc3)n1)CN([S+](C)(=O)[O-])CC2 | . | 45µM | . | . | . | .
COC[C@@H]1[C@H](C(=O)NCc2ccc(F)cc2)CCC(=O)N1C | . | . | . | . | / | .
CC(C)(C)C(=O)N1CCC(c2nn(-c3ccccc3)c(=O)[nH]2)CC1 | . | . | . | . | 50.1µM | ?
O=C(Nc1ccc(F)c(Cl)c1)C1=NO[C@@H]2CN(CCc3ccccc3)C[C@H]12 | . | ? | . | . | . | 112µM
CCC1Oc2ccc(NC(=O)c3ccc(C#N)cc3)cc2CN(Cc2ccccc2F)C1=O (configuration not stated) | . | ? | . | . | . | 44.7µM
O=C(c1ccc(Cl)cc1)N1CCC2(CC1)C(=O)NCN2c1ccccc1 | . | . | . | . | / | ?
Cc1cc(C)c(CNC(=O)c2cc(-c3ccc(CO)cc3)cc3c2OCCN3C)c(=O)[nH]1 | . | 12.6µM | . | . | . | 89.1µM
Cc1cccc(-c2cccc(CN3CCCC(C(=O)NCCCc4ccccc4)C3)c2)c1 (configuration not stated) | . | 40µM | . | . | / | 45µM
SMILES | IP6K1 inhibitor | 3T3 cytotox | SNCA expr inhib | HEK293 viab | Luciferase inh | HEK cytotox
COc1ccc(NC(=O)Cn2c(N3CCc4ccccc4C3)nc(C)cc2=O)cc1Cl | . | 35µM | ? | . | . | 40µM
O=C(C1CCCCC1)N1CC[C@H](c2nc3ccc(C(F)(F)F)cc3[nH]2)C1 | . | ? | . | . | . | ?
O=C(NC1CCCC1)N1CCCC(c2nn(-c3ccccn3)c(=O)[nH]2)C1 (configuration not stated) | . | . | . | . | / | .
O=C(NCc1ccc(F)c(F)c1)c1ccc2nnc(-c3cc(C(F)(F)F)cc(C(F)(F)F)c3)n2c1 | . | ? | ? | . | / | ?
O=C(NCc1ccncc1)c1ccc(-c2ccc(N3CCCCC3)nc2)cc1 | . | . | . | ? | ? | ?
CN(CCCN1c2ccccc2CCc2ccccc21)C(=O)C1CNCCO1 (configuration not stated) | . | ? | . | . | . | ?
C[S+](=O)([O-])c1ccc(-c2ncc3c(n2)OCCN(Cc2ccc(F)cc2F)C3=O)cc1 | . | . | . | . | . | ?
O=C(Cc1ccc(F)cc1)N1CCc2nc(-c3ccccc3)nc(-c3ccc(Cl)cc3)c2C1 | . | ? | ? | . | / | ?
COc1ccc(C(=O)N2CCCN(c3cc(-c4ccc(Cl)cc4)[nH]n3)CC2)cc1F | . | 25.1µM | . | ? | . | ?
Cn1ccc2c(C(=O)NCc3cccnc3)nc(-c3ccc(F)cc3)cc21 | . | ? | . | . | . | 100µM
O=C(NCc1ccccc1)c1ccc2nnc(-c3cccc(C(F)(F)F)c3)n2c1 | . | ? | ? | . | / | 35µM
CCC(=O)N1CCCCCC1c1nnc(-c2ccccc2)o1 (configuration not stated) | . | . | . | . | . | .
O=S(=O)(c1cccc(C(F)(F)F)c1)N1CCN(c2ccc3nnc(C4CC4)n3n2)CC1 | . | ? | / | / | / | ?
CNC(=O)c1cc(C)nc2onc(C3CCCN(C(=O)c4ccccc4C)C3)c12 (configuration not stated) | . | . | / | / | / | .
COc1cc(-c2nccc3c(=O)cc(N(C)c4ccccc4)oc23)ccn1 | . | 10µM | . | . | . | ?
